# esBAF inh: Bmi1 luciferase reporter increase in mESCs, primary screen, esBAF inhibitor project, mouse ES cells, Bmi1 luciferase knock-in, single point. reporter increase, % at 12.5 µM. 2% of 350,000 active. 24 h; 100% = twice the neutral-well signal. AID 602393, 2012; in the data active = activation above about 40%; inconclusive = no clear call, values can overlap the other calls;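 note: 0% = median of the plate's neutral control wells and 100% = double that signal; a rise in the Bmi1 reporter signal indicates esBAF inhibition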
# Wnt act: Wnt/beta-catenin pathway activators, primary screen, cell-based, plate reader, single point; 1.2% of 300,000 active; activation, % at 9.35 µM; Wnt/beta-catenin reporter cell assay, activator; in the data active = activation above about 30%, passing the limit was not always enough; inconclusive = no clear call, values can overlap the other calls;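 note: 0% = neutral control wells and 100% = positive control wells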
# PHOSPHO1 inh: PubChem AID 1565 | 1.1% of 290,000 active | inhibition, % at 13.3 µM | recombinant PHOSPHO1, absorbance phosphatase assay | Phosphoethanolamine/phosphocholine phosphatase (Homo sapiens), Q8TCT1; in the data active = inhibition above about 60%
# MITF TRPM1 HTS: activators of MITF-driven TRPM1 promoter reporter, primary screen, cell-based, SK-MEL-5, luciferase, single point. 0.75% of 300,000 active. SK-MEL-5 TRPM1-promoter luciferase, 24 h; % of positive control, neutral wells = 0. activation, % at 12.5 µM;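 active = mean activation of at least 80% with every replicate also reaching 80%; inconclusive = mean reaches 80% but some replicate falls short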;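 note: 0% = neutral control wells and 100% = parthenolide positive control wells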
# A3G deaminase: APOBEC3G DNA deaminase inhibitors, primary screen, biochemical, fluorescence, single-stranded DNA substrate, uHTS | recombinant A3G, ssDNA deamination FAM/TAMRA fluorescence | AID 493012, 2011 | inhibition, % at 20 µM | DNA dC->dU-editing enzyme APOBEC-3G (Homo sapiens), Q9HC16 | 0.28% of 330,000 active;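 active = inhibition of at least 40% at 20 µM, with no more than 30% in the related APOBEC3A deaminase screen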;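 note: plate controls were DMSO wells with A3G for no effect and wells lacking A3G enzyme for full effect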
# A3A deaminase: APOBEC3A ssDNA deaminase inhibitors, primary screen, selectivity assay for APOBEC3G inhibitor project, biochemical, FAM/TAMRA oligo cleavage fluorescence; recombinant A3A, FAM/TAMRA ssDNA deamination fluorescence; inhibition, % at 20 µM; 0.41% of 330,000 active;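 active = at least 40% inhibition at 20 µM here, with at most 30% in a related deaminase screen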;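 note: plate controls were A3A with DMSO for no effect and wells lacking A3A enzyme for full effect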
# Target sequence (P31941 whole entry, looked up): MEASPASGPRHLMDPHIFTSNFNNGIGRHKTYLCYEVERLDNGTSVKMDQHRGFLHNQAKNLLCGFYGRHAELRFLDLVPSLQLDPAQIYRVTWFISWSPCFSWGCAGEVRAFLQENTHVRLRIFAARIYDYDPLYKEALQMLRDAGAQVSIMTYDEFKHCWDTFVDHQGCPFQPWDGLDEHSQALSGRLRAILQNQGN
# Numbers without * were called inactive; ? = inconclusive; / = no result shown. A selection: hits, their analogues and other compounds. The true share with any hit is near 3.6%.
SMILES,esBAF inh,Wnt act,PHOSPHO1 inh,MITF TRPM1 HTS,A3G deaminase,A3A deaminase
Clc1ccc(-n2ncc3c(NCc4ccco4)ncnc32)cc1,52*,60*,-1,/,3,3
Cc1cc(OCc2cc(C(=O)NCc3csc(C(C)C)n3)no2)cc(C)c1Cl,8,0,68*,6,1,1
c1ccc(CSc2snnc2-c2ccccc2)cc1,?,/,-33,/,-6,-1
Cc1ccc(NC(=S)NC2CCCC2)cc1C,/,12,-4,29,-3,-2
COc1ccccc1-c1cnc2c(c1)C(=O)N([C@H](C)CO)C[C@H](C)[C@H](CN(C)Cc1cccc(F)c1)O2,-7,/,/,/,/,/
C[C@H]1CN([C@@H](C)CO)C(=O)Cc2cc(NS(=O)(=O)c3ccccc3)ccc2O[C@@H]1CN(C)S(=O)(=O)c1ccc(F)cc1,-1,/,/,/,/,/
C[C@@H]1CCCCO[C@@H](CN(C)CC2CCCCC2)[C@H](C)CN([C@@H](C)CO)C(=O)c2cc(NC(=O)Nc3ccc(F)cc3)ccc2O1,1,/,/,/,/,/
COc1cc(C(=O)Nc2ccc(S(=O)(=O)N(C)c3ccccc3)cc2)cc(OC)c1OC,/,1,0,-19,-2,4
CC(=O)N(C)C[C@H]1Oc2ncc(-c3ccc(C#N)cc3)cc2C(=O)N([C@H](C)CO)C[C@H]1C,-4,/,/,/,/,/
Oc1cccc(N2Cc3ccccc3C2)c1,21,/,16,13,-6,-2
CCn1cnc2cc(NC(=O)c3cccs3)ccc21,23,15,59,95*,-6,-7
CCOC(=O)C1(Cc2cccc(OC)c2)CCCN(C(=O)c2ccc(OC)o2)C1 (stereo unspecified),80*,?,18,88*,-5,-4
CC(C)(C)c1ccc(OCc2nc(-c3ccccn3)no2)c(Br)c1,11,51*,-30,52,-6,-4
Cc1ccc(S(=O)(=O)N(C)C[C@H]2Oc3ccc(NS(=O)(=O)c4cccs4)cc3C(=O)N([C@H](C)CO)C[C@@H]2C)cc1,1,/,/,/,/,/
C[C@@H]1CN([C@@H](C)CO)S(=O)(=O)c2ccc(C#Cc3cccnc3)cc2O[C@@H]1CN(C)C(=O)C1CC1,-2,/,/,/,/,/
COc1cc(NC(=O)c2ccc(Cl)cc2)c(Cl)cc1NC(=O)c1cccnc1,-4,16,63*,8,-5,-1
COc1ccc(C(=O)Cn2nnc(-c3cccs3)n2)cc1,8,51*,24,/,0,2
O=C(Cc1ccccn1)N[C@@H]1CC[C@H](CCNS(=O)(=O)c2cccc(F)c2)O[C@@H]1CO,1,/,/,/,/,/
CO[C@H]1CC[C@H]2CCOc3ccc(C#N)cc3C(=O)N(C)C[C@H](c3ccccc3)CC(=O)N(C)C[C@@H]1O2,2,/,/,/,/,/
O=C(CCCCn1c(=O)[nH]c2ccsc2c1=O)NCCc1ccccc1,3,37*,20,10,1,3
O=C(Nc1ccc2c(c1)OCO2)c1ccc(Cl)s1,0,/,-4,59,1,8
Cc1ccccc1OCc1nc(-c2ccc(NC(=O)c3ccco3)cc2)no1,27,-1,-13,103*,-2,-1
CC(C)C#Cc1ccc2c(c1)O[C@H](CN(C)C(=O)Cc1ccccn1)[C@@H](C)CN([C@H](C)CO)S2(=O)=O,2,/,/,/,/,/
COc1cc(O)cc2occ(-c3ccc(O)cc3)c(=O)c12,26,-1,32,18,-11,-6
O=C(C[C@H]1CC[C@@H]2[C@H](COC[C@@H](O)CN2C(=O)Nc2ccccc2)O1)NCCCN1CCOCC1,3,/,/,/,/,/
COc1cccc(OCc2cc(/C=N/Nc3ccc(C(=O)O)cc3)ccc2OC)c1,59*,2,2,-4,-5,-4
O=C(Nc1nc(-c2cccc(Br)c2)cs1)Oc1ccccc1,45*,13,26,48,-9,-5

# Screens from PubChem.
